Screening data deposited in PubChem by several laboratories.
ANO1 activ = activates or potentiates the mouse TMEM16A chloride channel | 340,000 compounds, 0.3% hits | HEK293 TMEM16A/YFP-H148Q/I152L, iodide quench fluorescence; active compounds read low | B-score at 10 µM;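 active = fluorescence-ratio B-score plate-corrected deviation score at least 3 library SD below zero, with starting fluorescence score within 5 deviations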;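 also: channel opened by trigger with iodide after compound preincubation; score built on the fluorescence ratio of max minus min over baseline; more negative score means more quench and so TMEM16A activation or potentiation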
ANO1 block = blocks the mouse calcium-activated chloride channel TMEM16A; Q8BHY3; HEK293 TMEM16A/YFP iodide influx fluorescence, ionomycin; normalized B-score (activity score, 25-100; higher = stronger inhibition) at 10 µM; 310,000 compounds, 1.2% hits;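 active = ratio plate-corrected score three or more library SD toward inhibition, starting fluorescence score within five deviations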;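 also: score derived from kinetic fluorescence span divided by baseline fluorescence per well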
Kir21 inh = inhibitors of mouse Kir2.1 inward-rectifier potassium channel; 310,000 compounds, 0.85% hits; P35561; B-score at 10 µM; HEK293-Kir2.1, FluxOR thallium flux fluorescence; active compounds read low;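 active = fluorescence ratio B-score at or below minus 3 SD of library scores, with starting-brightness B-score within 2 SD, cut at about -4.2 in these data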;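 also: channel flux triggered by added potassium and thallium sulfate stimulus; B-score of peak minus minimum fluorescence over baseline after thallium stimulus; more negative B-score means stronger Kir2.1 block with less thallium influx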
CHT block = inhibits the human high affinity choline transporter. Q9GZV3. CHT-expressing cells, membrane potential dye, choline response; active compounds read low. B-score at 10 µM. 310,000 compounds, 0.86% hits. AID 488975;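 active = B-score over 3 SD under the library average, and starting fluorescence ratio not unusually high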;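 also: choline stimulus applied at its EC90 after an EC20 pre-addition; B-score computed on integrated fluorescence ratio after choline addition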
Target sequence (Q9GZV3 whole entry, looked up): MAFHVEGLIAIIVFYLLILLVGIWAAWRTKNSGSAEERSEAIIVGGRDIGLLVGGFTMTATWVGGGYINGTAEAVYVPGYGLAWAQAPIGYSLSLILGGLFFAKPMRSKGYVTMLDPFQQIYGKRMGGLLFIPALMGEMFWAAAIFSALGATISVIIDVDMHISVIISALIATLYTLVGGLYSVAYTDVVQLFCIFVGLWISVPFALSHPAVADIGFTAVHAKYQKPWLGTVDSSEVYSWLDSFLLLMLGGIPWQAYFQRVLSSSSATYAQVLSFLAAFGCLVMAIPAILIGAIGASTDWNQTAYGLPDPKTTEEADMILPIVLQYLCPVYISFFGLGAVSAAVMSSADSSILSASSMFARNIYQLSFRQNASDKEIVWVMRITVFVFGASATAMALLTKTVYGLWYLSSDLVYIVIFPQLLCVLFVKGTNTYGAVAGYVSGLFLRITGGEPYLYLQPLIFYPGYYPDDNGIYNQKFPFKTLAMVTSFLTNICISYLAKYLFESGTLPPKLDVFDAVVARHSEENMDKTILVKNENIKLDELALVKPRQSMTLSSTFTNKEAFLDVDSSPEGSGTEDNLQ
GPR7 antagonist = antagonists of human GPR7 (neuropeptides B/W receptor 1); inhibition, % at 4.4 µM; P48145; GPR7-expressing cells, fluorescence antagonist assay; 290,000 compounds, 1.1% hits; in the data active = inhibition above about 16%, passing the limit was not always enough;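 also: cells stimulated with the agonist NPW; 0% = agonist with vehicle and 100% = vehicle without agonist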
CHT PAM = allosteric activators of human choline transporter CHT | AID 488977 | CHT-expressing cells, membrane potential dye, choline EC20; active compounds read high; LV-AA mutant CHT in HEK293 cells | B-score at 10 µM | 310,000 compounds, 0.49% hits;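 active = initial fluorescence not abnormally high and integrated response B-score, plate-corrected, over 3 SD above library mean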
CHT block conf = confirmation of human choline transporter CHT inhibitors. shares compounds with CHT block. CHT-expressing cells, choline membrane potential dye; LV-to-AA substituted CHT, HEK293 cells. CHT activity remaining % of control (active compounds read low), % at 10 µM. 2,400 compounds, 70% hits;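 active = choline transporter activity left, mean of duplicates at 10 µM, below buffer-only control mean minus 3 SD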;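 also: depolarization triggered by choline at its EC90 following an EC20 pre-addition; 0% = hemicholinium-3 full block and 100% = buffer-only control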
HEK293 CHT ctr = CHT inhibitor counter-screen hit in parental HEK293 cells; shares compounds with CHT block; membrane potential dye, choline response; active = decrease or increase beyond buffer ±3SD; membrane potential ratio readout (active if shifted either direction beyond buffer ±3SD; no single direction) at 10 µM; 2,400 compounds, 4% hits; AID 493222;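 also: parental cells lack the transporter so any hit is non-specific; ratio is peak minus trough fluorescence over baseline after EC90 choline challenge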
Starred values were filed as active, the others as inactive; i = inactive; . = no result given. Shown are actives, neighbours in structure and some others; about 3.7% of the full set was active somewhere.

SMILES	ANO1 activ	ANO1 block	Kir21 inh	CHT block	GPR7 antagonist	CHT PAM	CHT block conf	HEK293 CHT ctr
Cc1ccccc1NC(=O)NCc1ccccn1	i	i	1.5	i	.	i	.	.
O=C(Nc1ccc(F)c(Cl)c1)c1cccnc1	i	i	1	-6.1*	-12	i	i	i
Cc1cccc(NC(=O)Cc2ccc(F)cc2)c1	i	i	0.76	i	11	i	.	.
Cc1ccc(C(=O)Nc2ccccc2N2CCCCC2)o1	i	i	-0.5	i	-1	i	.	.
Cc1cccc(NC(=O)NCc2ccc3c(c2)OCO3)c1C	i	i	0.02	-5.2*	7	i	i	i
Cc1cc(C)nc(SCc2cc(=O)c(OC(=O)c3ccc(Br)o3)co2)n1	i	i	-3.6	-8.2*	-9	i	14%*	i
N#CC1=C(SCc2ccccc2)NC(=O)CC1c1cccc(O)c1 (stereo not given)	i	i	-1.6	i	-8	i	.	.
CC(=O)C(Sc1nn(C)c(=S)s1)C(=O)Nc1ccccc1 (stereo not given)	i	i	-0.31	-5.4*	-19	i	49%*	i
Cc1sc2ncnc(NCC(c3ccco3)N(C)C)c2c1C (stereo not given)	i	i	-0.8	i	-3	i	.	.
C[n+]1ccccc1COc1ccc(C(C)(C)C)cc1	i	i	-0.08	-7.3*	1	i	34%*	i
CS(=O)(=O)N(CC(=O)N1CCc2ccccc2C1)c1cccc(Br)c1	i	i	-1.2	i	.	i	.	.
CCN1C(=S)N[C@@H](c2cccc(F)c2)C(C(=O)OC)=C1C	i	i	-1.8	i	-2	i	.	.
COc1ccc(NC(=O)CSCC(=O)N(C)CCOc2ccc(Cl)cc2)cc1	i	i	0.01	i	.	i	.	.
Nc1cc(=O)nc(SCC(=O)Nc2ccccc2Cl)n1-c1ccccc1	i	i	0.33	i	-1	i	.	.
COc1ccc(C(=O)Nc2nc(CC(=O)NCCc3ccccc3)cs2)cc1	i	i	0.95	-5.1*	.	i	i	i
COc1ccccc1CNC(=O)CCNS(=O)(=O)/C=C/c1ccc(C)cc1	i	.	.	.	.	.	.	.
COc1cc2c(cc1OC)C(c1ccccc1)N(C(=O)c1ccccc1)CC2 (stereo not given)	i	i	-2	i	13	i	.	.
CCCN(CCC)CCCNC(=O)CN1C(=O)CSc2ccc(S(=O)(=O)N3CCOCC3)cc21	i	i	-0.48	i	2	i	.	.
COc1cc(NC(=O)C2CC(c3cccc(OC)c3OC)=NO2)cc(OC)c1OC (stereo not given)	i	i	-0.04	i	-8	i	.	.
COc1cc2c(cc1OC)/C(=C/C(=O)c1ccccc1F)NCC2	.	i	0.39	-5.3*	-18	i	52%*	i
O=C(COc1ccccc1)Nc1ccncc1	i	i	0.19	i	16	i	.	.
CCCNC(=O)N1CCCC(C(=O)c2cccc(Cl)c2)C1 (stereo not given)	i	i	0.61	-5.2*	4	i	60%*	i
O=C(C[n+]1cc(Br)cc2ccccc21)c1ccc(Br)cc1	i	i	-1.3	-5.7*	0	i	30%*	i
O=C(N/N=C\c1cccs1)c1ccccc1-n1cccc1	i	i	1.7	-5.3*	-9	i	i	i
